{"source": "the supplement of paper PMC6658780", "tested_on": "Escherichia coli ATCC BAA-2469", "test": "percent growth inhibition of drug + antibiotic vs DMSO control; higher = more growth inhibition", "procedure": "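Prestwick drugs tested at 20 uM and 7 uM with an antibiotic at 0.125x MIC (16 mg/L when MIC >128 mg/L) against E. coli ATCC BAA-2469 (NDM-1) in CAMHB, 384-well plates, duplicate runs. Percent growth inhibition was computed from OD600 (24 h minus 0 h) relative to DMSO wells. Drug + DMSO-only wells are also given. […]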", "key": {"[1]": {"conditions": "antibiotic (0.125x MIC): ciprofloxacin, 7 µM"}, "[2]": {"conditions": "antibiotic (0.125x MIC): ciprofloxacin, 20 µM"}, "[3]": {"conditions": "antibiotic (0.125x MIC): gentamicin, 7 µM"}, "[4]": {"conditions": "antibiotic (0.125x MIC): gentamicin, 20 µM"}, "[5]": {"conditions": "antibiotic (0.125x MIC): meropenem, 7 µM"}, "[6]": {"conditions": "antibiotic (0.125x MIC): meropenem, 20 µM"}}, "note": "Counter-ions that a name gives are not always drawn. ± gives the standard deviation of the averaged measurements.", "data": [{"smiles": "COC(=O)N/N=C/c1c[n+]([O-])c2ccccc2[n+]1[O-]", "note": "[Carbadox]", "values": [{"measurement": "percent growth inhibition", "setting": "[1]", "value": "35.21 ± 0.15", "unit": "%"}, {"measurement": "percent growth inhibition", "setting": "[2]", "value": "68.9 ± 6.1", "unit": "%"}, {"measurement": "percent growth inhibition", "setting": "[3]", "value": "46.5 ± 17", "unit": "%"}, {"measurement": "percent growth inhibition", "setting": "[4]", "value": "85 ± 3.9", "unit": "%"}, {"measurement": "percent growth inhibition", "setting": "[5]", "value": "39.9 ± 16", "unit": "%"}, {"measurement": "percent growth inhibition", "setting": "[6]", "value": "78.3 ± 7.7", "unit": "%"}]}, {"smiles": "CS(=O)(=O)c1ccc([C@@H](O)[C@@H](CF)NC(=O)C(Cl)Cl)cc1", "note": "[Florfenicol]", "values": [{"measurement": "percent growth inhibition", "setting": "[1]", "value": "35.4 ± 4.7", "unit": "%"}, {"measurement": "percent growth inhibition", "setting": "[2]", "value": "88.8 ± 2.8", "unit": "%"}]}, {"smiles": "O=C(N[C@H](CO)[C@H](O)c1ccc([N+](=O)[O-])cc1)C(Cl)Cl", "note": "[Chloramphenicol]", "values": [{"measurement": "percent growth inhibition", "setting": "[1]", "value": "18.4 ± 4.5", "unit": "%"}, {"measurement": "percent growth inhibition", "setting": "[2]", "value": "92.4 ± 9.2", "unit": "%"}, {"measurement": "percent growth inhibition", "setting": "[3]", "value": "38.6 ± 9.3", "unit": "%"}, {"measurement": "percent growth inhibition", "setting": "[4]", "value": "102 ± 3.6", "unit": "%"}, {"measurement": "percent growth inhibition", "setting": "[5]", "value": "40.2 ± 7", "unit": "%"}, {"measurement": "percent growth inhibition", "setting": "[6]", "value": "89.3 ± 10", "unit": "%"}]}, {"smiles": "CO[C@H]1/C=C/O[C@@]2(C)Oc3c(C)c(O)c4c(O)c(c5c(nc6cc(C)ccn65)c4c3C2=O)NC(=O)/C(C)=C\\C=C\\[C@H](C)[C@H](O)[C@@H](C)[C@@H](O)[C@@H](C)[C@H](OC(C)=O)[C@@H]1C", "note": "[Rifaximin]", "values": [{"measurement": "percent growth inhibition", "setting": "[2]", "value": "99.44 ± 0.47", "unit": "%"}, {"measurement": "percent growth inhibition", "setting": "[3]", "value": "68.8 ± 13", "unit": "%"}, {"measurement": "percent growth inhibition", "setting": "[5]", "value": "94.7 ± 4.2", "unit": "%"}, {"measurement": "percent growth inhibition", "setting": "[6]", "value": "99 ± 1.7", "unit": "%"}]}, {"smiles": "CO[C@H]1/C=C/O[C@@]2(C)Oc3c(C)c(O)c4c(O)c(c(/C=N/N5CCN(C6CCCC6)CC5)c(O)c4c3C2=O)NC(=O)/C(C)=C\\C=C\\[C@H](C)[C@H](O)[C@@H](C)[C@@H](O)[C@@H](C)[C@H](OC(C)=O)[C@@H]1C", "note": "[Rifapentine]", "values": [{"measurement": "percent growth inhibition", "setting": "[2]", "value": "99.9 ± 4.6", "unit": "%"}, {"measurement": "percent growth inhibition", "setting": "[6]", "value": "96.3 ± 5.3", "unit": "%"}]}, {"smiles": "COc1ccc2c(c1)c(CC(=O)OCC(=O)O)c(C)n2C(=O)c1ccc(Cl)cc1", "note": "[Acemetacin]", "values": [{"measurement": "percent growth inhibition", "setting": "[3]", "value": "2.64 ± 1.7", "unit": "%"}]}, {"smiles": "Cc1c(N(C)C)c(=O)n(-c2ccccc2)n1C", "note": "[Amidopyrine]", "values": [{"measurement": "percent growth inhibition", "setting": "[3]", "value": "0.636 ± 5.5", "unit": "%"}]}, {"smiles": "Cc1cc(/C=C/c2ccc3cc(N(C)C)ccc3[n+]2C)c(C)n1-c1ccccc1", "note": "[Pyrvinium pamoate]", "values": [{"measurement": "percent growth inhibition", "setting": "[3]", "value": "13.6 ± 14", "unit": "%"}, {"measurement": "percent growth inhibition", "setting": "[5]", "value": "11.6 ± 17", "unit": "%"}, {"measurement": "percent growth inhibition", "setting": "[6]", "value": "18 ± 14", "unit": "%"}]}, {"smiles": "COc1cc(NS(=O)(=O)c2ccc(N)cc2)nc(OC)n1", "note": "[Sulfadimethoxine]", "values": [{"measurement": "percent growth inhibition", "setting": "[3]", "value": "1.55 ± 1.5", "unit": "%"}]}, {"smiles": "N[C@@H]1CCCCN(c2c(F)cc3c(=O)c(C(=O)O)cn(C4CC4)c3c2Cl)C1", "note": "[Besifloxacin hydrochloride]", "values": [{"measurement": "percent growth inhibition", "setting": "[3]", "value": "6.28 ± 5.6", "unit": "%"}, {"measurement": "percent growth inhibition", "setting": "[5]", "value": "2.23 ± 6.8", "unit": "%"}]}, {"smiles": "C#C[C@]1(O)CC[C@H]2[C@@H]3CCC4=C(CCC(=O)C4)[C@H]3CC[C@@]21C", "note": "[Norethynodrel]", "values": [{"measurement": "percent growth inhibition", "setting": "[3]", "value": "4.39 ± 3.6", "unit": "%"}]}, {"smiles": "O=C1CN(/N=C/c2ccc([N+](=O)[O-])o2)C(=O)N1", "note": "[Nitrofurantoin]", "values": [{"measurement": "percent growth inhibition", "setting": "[3]", "value": "6.28 ± 5.3", "unit": "%"}, {"measurement": "percent growth inhibition", "setting": "[5]", "value": "2.1 ± 2.9", "unit": "%"}]}, {"smiles": "CO[C@H]1/C=C/O[C@@]2(C)Oc3c(C)c(O)c4c(c3C2=O)C2=NC3(CCN(CC(C)C)CC3)NC2=C(NC(=O)/C(C)=C\\C=C\\[C@H](C)[C@H](O)[C@@H](C)[C@@H](O)[C@@H](C)[C@H](OC(C)=O)[C@@H]1C)C4=O", "note": "[Rifabutin]", "values": [{"measurement": "percent growth inhibition", "setting": "[3]", "value": "86.11 ± 0.8", "unit": "%"}, {"measurement": "percent growth inhibition", "setting": "[4]", "value": "114 ± 20", "unit": "%"}, {"measurement": "percent growth inhibition", "setting": "[5]", "value": "97.8 ± 1.9", "unit": "%"}, {"measurement": "percent growth inhibition", "setting": "[6]", "value": "111 ± 12", "unit": "%"}]}, {"smiles": "CCN(CC)CCNC(=O)c1cc(Br)c(N)cc1OC", "note": "[Bromopride]", "values": [{"measurement": "percent growth inhibition", "setting": "[3]", "value": "1.42 ± 2.4", "unit": "%"}]}, {"smiles": "CS(=O)(=O)c1ccc([C@@H](O)[C@@H](CO)NC(=O)C(Cl)Cl)cc1", "note": "[Thiamphenicol]", "values": [{"measurement": "percent growth inhibition", "setting": "[5]", "value": "7.39 ± 2.1", "unit": "%"}, {"measurement": "percent growth inhibition", "setting": "[6]", "value": "30.4 ± 14", "unit": "%"}]}, {"smiles": "Cc1cc(N)c2ccccc2[n+]1CCCCCCCCCC[n+]1c(C)cc(N)c2ccccc21", "note": "[Dequalinium dichloride]", "values": [{"measurement": "percent growth inhibition", "setting": "[5]", "value": "-1.34 ± 1.8", "unit": "%"}, {"measurement": "percent growth inhibition", "setting": "[6]", "value": "34.5 ± 0.8", "unit": "%"}]}, {"smiles": "O=C(O)CN(CCN(CC(=O)O)CC(=O)O)CCN(CC(=O)O)CC(=O)O", "note": "[Pentetic acid]", "values": [{"measurement": "percent growth inhibition", "setting": "[5]", "value": "-3.74 ± 3.2", "unit": "%"}]}]}
